{"source": "the supplement of paper PMC3334620", "note": "The full ranking holds about 33,000 sequences; the median of “E-score (-0.5 to 0.5)” is about -0.041, and the highest 2% start at about 0.37. For the sample, the highest values were picked, then their nearest neighbours and some sequences at random.", "data": [{"molecular_target": "T1, Ecm22 (UniProt Q05958)", "T1 sequence": "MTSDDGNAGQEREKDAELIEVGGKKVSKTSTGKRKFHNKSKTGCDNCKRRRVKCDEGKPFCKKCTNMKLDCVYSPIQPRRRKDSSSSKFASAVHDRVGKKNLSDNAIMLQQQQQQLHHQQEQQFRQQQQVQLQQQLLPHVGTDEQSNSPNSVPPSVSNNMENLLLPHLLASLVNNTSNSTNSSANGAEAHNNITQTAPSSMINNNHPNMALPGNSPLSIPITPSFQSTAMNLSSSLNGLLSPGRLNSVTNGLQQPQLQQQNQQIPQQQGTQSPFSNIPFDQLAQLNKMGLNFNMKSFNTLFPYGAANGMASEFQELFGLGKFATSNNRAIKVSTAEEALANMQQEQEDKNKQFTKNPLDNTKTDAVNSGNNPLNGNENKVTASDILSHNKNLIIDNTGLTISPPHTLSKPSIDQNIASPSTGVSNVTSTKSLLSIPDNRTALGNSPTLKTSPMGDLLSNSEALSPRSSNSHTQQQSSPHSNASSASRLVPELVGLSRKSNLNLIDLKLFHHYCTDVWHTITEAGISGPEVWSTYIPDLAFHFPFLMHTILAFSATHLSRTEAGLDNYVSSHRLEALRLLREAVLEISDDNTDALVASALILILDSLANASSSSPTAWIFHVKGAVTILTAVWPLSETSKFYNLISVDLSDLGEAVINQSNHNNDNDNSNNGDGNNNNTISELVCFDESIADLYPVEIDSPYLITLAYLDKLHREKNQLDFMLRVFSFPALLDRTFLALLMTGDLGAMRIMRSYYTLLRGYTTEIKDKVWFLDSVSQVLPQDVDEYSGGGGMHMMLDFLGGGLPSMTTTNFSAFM", "assay": "PBM E-score (8-mer binding enrichment) (E-score (-0.5 to 0.5)); higher = stronger / more preferred TF binding", "details": "protein concentration: 200 nM; construct: GST-full length", "protocol": "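Universal 'all 10-mer' protein binding microarrays (Agilent AMADID 015681) probed with GST-tagged S. cerevisiae TFs (full-length or DBD) made by in vitro transcription/translation (PURExpress), about 100-200 nM. Bound TF was detected with fluorescent anti-GST. Each ungapped 8-mer (which stands for itself and its reverse complement) is scored by the PBM enrichment score (E-score), a modified Wilcoxon-Mann-Whitney statistic from -0.5 to +0.5, computed with the Universal PBM Analysis Suite. Scale: above 0.35 generally sequence-specific binding.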", "values": [{"sequence": "AATCGTCC", "PBM E-score": 0.0602}, {"sequence": "CCTTTCGA", "PBM E-score": 0.142}, {"sequence": "AGCGTACG", "PBM E-score": 0.351}, {"sequence": "AACGAAAG", "PBM E-score": 0.399}, {"sequence": "AACATCAA", "PBM E-score": 0.0313}, {"sequence": "CAAGTGCA", "PBM E-score": -0.24}, {"sequence": "GGGAACCA", "PBM E-score": -0.215}, {"sequence": "CACGAACA", "PBM E-score": 0.177}, {"sequence": "GCACGACA", "PBM E-score": 0.114}, {"sequence": "CGTATACA", "PBM E-score": 0.46}, {"sequence": "ATCAAGGG", "PBM E-score": -0.149}, {"sequence": "TGGGACCA", "PBM E-score": -0.27}, {"sequence": "CACGTAAC", "PBM E-score": -0.149}, {"sequence": "CATTGGCG", "PBM E-score": -0.239}, {"sequence": "TAAGAAGA", "PBM E-score": 0.0914}, {"sequence": "GTTTAGTA", "PBM E-score": 0.271}, {"sequence": "AGATCAGC", "PBM E-score": -0.106}, {"sequence": "ACCCGTAG", "PBM E-score": -0.142}, {"sequence": "ATAATTAT", "PBM E-score": 0.311}, {"sequence": "CACGATGC", "PBM E-score": 0.136}, {"sequence": "ACGTATAG", "PBM E-score": 0.403}, {"sequence": "CTTCGTCC", "PBM E-score": -0.243}, {"sequence": "CTTCTGTC", "PBM E-score": -0.199}, {"sequence": "GGGAACCC", "PBM E-score": 0.0178}, {"sequence": "CATACGGC", "PBM E-score": 0.3}, {"sequence": "ACCGTCGA", "PBM E-score": -0.216}, {"sequence": "ATAGGTTC", "PBM E-score": 0.00586}, {"sequence": "CGTTTACA", "PBM E-score": 0.405}, {"sequence": "CACGTTCA", "PBM E-score": -0.131}, {"sequence": "AACGAAGG", "PBM E-score": 0.398}, {"sequence": "CAATCGTC", "PBM E-score": -0.0527}, {"sequence": "CGGATCGA", "PBM E-score": 0.219}, {"sequence": "AACGTATT", "PBM E-score": 0.229}, {"sequence": "TCGAACAA", "PBM E-score": 0.109}, {"sequence": "GACTCGAC", "PBM E-score": 0.0219}, {"sequence": "AATCTCGT", "PBM E-score": 0.386}, {"sequence": "GACGAATA", "PBM E-score": 0.0261}, {"sequence": "ACCTCGTC", "PBM E-score": 0.17}, {"sequence": "ACGTTCCA", "PBM E-score": 0.214}, {"sequence": "ACCCATTC", "PBM E-score": -0.0208}, {"sequence": "GTCGTAAC", "PBM E-score": 0.397}, {"sequence": "GCTCGTTA", "PBM E-score": 0.373}, {"sequence": "CTCGTTAC", "PBM E-score": 0.371}, {"sequence": "TCTCGTCA", "PBM E-score": 0.0737}, {"sequence": "CTCGCTGA", "PBM E-score": -0.0623}, {"sequence": "ACCGAGTA", "PBM E-score": 0.286}, {"sequence": "AACCCGAG", "PBM E-score": 0.267}, {"sequence": "AGAAACGC", "PBM E-score": -0.0375}, {"sequence": "GACGAAAA", "PBM E-score": 0.196}, {"sequence": "CGATTCGC", "PBM E-score": 0.221}, {"sequence": "TTACGAAA", "PBM E-score": 0.403}, {"sequence": "CGAACGCG", "PBM E-score": 0.198}, {"sequence": "GCATACGA", "PBM E-score": 0.446}, {"sequence": "AAGAACGG", "PBM E-score": 0.243}, {"sequence": "CCATTTGC", "PBM E-score": -0.0821}, {"sequence": "GCTACGAA", "PBM E-score": 0.429}, {"sequence": "AATTCAGA", "PBM E-score": -0.0476}, {"sequence": "CCCCGCCA", "PBM E-score": 0.0635}, {"sequence": "ACGTAGCA", "PBM E-score": 0.0433}, {"sequence": "AGCAGCCT", "PBM E-score": -0.102}, {"sequence": "AAGAGGTG", "PBM E-score": -0.0239}, {"sequence": "CCCGACCC", "PBM E-score": 0.092}, {"sequence": "CGTGGACC", "PBM E-score": -0.108}, {"sequence": "ACGCCCAG", "PBM E-score": -0.143}, {"sequence": "TCAACTGA", "PBM E-score": -0.205}, {"sequence": "CTCGTTAA", "PBM E-score": 0.437}, {"sequence": "GTCCGTGA", "PBM E-score": 0.0485}, {"sequence": "CGTCGTGA", "PBM E-score": 0.117}, {"sequence": "CCTAAACG", "PBM E-score": 0.407}, {"sequence": "TCGTACCA", "PBM E-score": 0.488}, {"sequence": "AATCGTAG", "PBM E-score": 0.211}, {"sequence": "AAGAGGCT", "PBM E-score": -0.268}, {"sequence": "ACCGATAA", "PBM E-score": 0.116}, {"sequence": "CCGCGCGG", "PBM E-score": 0.263}, {"sequence": "CCCGTTCC", "PBM E-score": 0.447}, {"sequence": "AAGCCGAA", "PBM E-score": -0.0177}, {"sequence": "ACTTCGTA", "PBM E-score": 0.434}, {"sequence": "ATTCATAC", "PBM E-score": 0.161}, {"sequence": "ACCGAAAG", "PBM E-score": 0.0863}, {"sequence": "ATGGAACA", "PBM E-score": -0.322}, {"sequence": "CGGGTCGA", "PBM E-score": -0.00467}, {"sequence": "CCGCATAA", "PBM E-score": 0.119}, {"sequence": "ATGAGATG", "PBM E-score": -0.227}, {"sequence": "GCGACGCA", "PBM E-score": 0.173}, {"sequence": "ACGAGTAC", "PBM E-score": 0.421}, {"sequence": "CACGAGAA", "PBM E-score": 0.143}]}]}
